In PubChem BioAssay (NCI):
This is part of a sample that, as a whole, favours compounds with a hit. Of some 79,000 tested, about 15% had one in any assay. Activity calls are given as the source filed them. Cut-off read from the data, not from the text of the source: active = growth inhibition above about 70%; inactive = the rest.

Key:
[1] = NCI Yeast Anticancer Drug Screen. Data for the mec2-1 strain (AID 157); settings: S. cerevisiae mec2-1 strain, hits give high values
How it was run: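 Growth inhibition is read against vehicle-treated controls after compound exposure of the mec2-1 yeast strain, which is defective in DNA damage repair or cell cycle control.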

[2] = NCI Yeast Anticancer Drug Screen. Data for the rad14 strain (AID 159);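 note: 0% = growth of vehicle-treated control cultures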; settings: S. cerevisiae rad14 strain growth inhibition, hits give high values
How it was run: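 Test compounds were applied to a repair-deficient yeast strain. Its growth was then compared with that of cultures given vehicle alone, and inhibition was expressed relative to those controls.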

[3] = NCI Yeast Anticancer Drug Screen. Data for the sgs1 mgt1 strain (AID 161);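 note: 0% = growth of cultures given vehicle only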; settings: S. cerevisiae sgs1 mgt1 strain, hits give high values
How it was run: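 Yeast cells carrying a defined DNA-repair defect were exposed to test compounds. Growth inhibition was measured relative to vehicle-treated controls.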

[4] = NCI Yeast Anticancer Drug Screen. Data for the CLN2oe strain (AID 163);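 note: 0% = growth of vehicle-only control cultures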; settings: S. cerevisiae CLN2oe strain, hits give high values
How it was run: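 Compound-treated yeast; growth vs vehicle ctrl = % inhibition. Genetically altered strain (cell-cycle control).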

[5] = NCI Yeast Anticancer Drug Screen. Data for the cln2 rad14 strain (AID 165);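 note: 0% = growth equal to vehicle treated cultures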; settings: S. cerevisiae cln2 rad14 strain, hits give high values
How it was run: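 Growth inhibition, relative to vehicle-treated controls, is the read-out. The test organism is a yeast strain with defined genetic alterations, cln2 rad14.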

[6] = NCI Yeast Anticancer Drug Screen. Data for the bub3 strain (AID 167); settings: S. cerevisiae bub3 mutant strain, hits give high values
How it was run: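 Yeast carrying a defined mutation is treated with each compound, and growth is compared with that of vehicle-exposed cells to give inhibition.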

[7] = NCI Yeast Anticancer Drug Screen. Data for the wt2 strain (AID 169);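 note: 0% = growth of vehicle-treated yeast cultures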; settings: S. cerevisiae wt2 strain growth inhibition, hits give high values
How it was run: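 Compound exposure of yeast; growth compared with vehicle controls; inhibition reported.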

[8] = NCI Yeast Anticancer Drug Screen. Data for the mlh1 strain (AID 171);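 note: 0% = growth of vehicle-treated control cultures of the same strain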; settings: S. cerevisiae mlh1 strain growth inhibition, hits give high values
How it was run: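 Compounds are applied to a genetically altered yeast strain, and its growth is compared with that of vehicle-treated cultures to give percent inhibition.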

[9] = NCI Yeast Anticancer Drug Screen. Data for the sgs1 strain (AID 173);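 note: 0% = growth of vehicle-only control cultures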; settings: S. cerevisiae sgs1 mutant, hits give high values
How it was run: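 Compounds applied to genetically altered yeast; growth compared with vehicle-treated cultures to give % inhibition.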

[10] = NCI Yeast Anticancer Drug Screen. Data for the rad18 strain (AID 177); settings: S. cerevisiae rad18 mutant growth inhibition, hits give high values
How it was run: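 Compounds are applied to a repair-deficient yeast strain, and growth is compared with that of vehicle-treated cultures to give percent inhibition.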

[11] = NCI Yeast Anticancer Drug Screen. Data for the wt1 strain (AID 149);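 note: 0% = growth of vehicle-treated wt1 cultures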; settings: S. cerevisiae wt1 strain (SPY 50644) growth inhibition, hits give high values
How it was run: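 wt1 yeast, compound-treated; % growth inhibition vs vehicle control.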

[12] = NCI Yeast Anticancer Drug Screen. Data for the rad50EPP+ strain (AID 151);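 note: 0% = growth of vehicle-treated control cultures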; settings: S. cerevisiae rad50 mutant strain, hits give high values
How it was run: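 rad50EPP+ yeast treated with test compounds. Readout: growth vs vehicle control.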

[13] = NCI Yeast Anticancer Drug Screen. Data for the mgt1 strain (AID 153); settings: S. cerevisiae mgt1 mutant growth inhibition, hits give high values
How it was run: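 Growth inhibition relative to vehicle controls was scored for the mgt1 yeast strain after compound exposure.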

[14] = NCI Yeast Anticancer Drug Screen. Data for the rad50 strain (AID 155);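 note: 0% = growth of vehicle-only cultures of the same strain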; settings: S. cerevisiae rad50 strain growth inhibition, hits give high values
How it was run: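 Genetically altered yeast (DNA repair pathway); compound treatment; growth inhibition vs vehicle ctrl.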

[15] = NCI Yeast Anticancer Drug Screen. Data for the mlh1 rad18 strain (AID 175); settings: S. cerevisiae mlh1 rad18 strain growth inhibition, hits give high values
How it was run: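 Cells of a genetically altered yeast strain, deficient in DNA damage repair, were treated with compound. Their growth was then compared with that of vehicle-treated cultures to give inhibition.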

[16] = at 5.0 µM (retest, dose inferred, filed as 0.5)
[17] = at 50.0 µM (retest, dose inferred, filed as 5.0)

Measured: growth inhibition

Cc1nc2ccccc2c(=O)n1NC(=O)c1ccc(CS)cc1
inactive: [2]; at 1.2 µM -21% | [2]; at 3.7 µM -23% | [2]; at 11.0 µM -25% | [2]; at 33.0 µM 26% | [3]; [16] -14% | [3]; [17] 3% | [3]; at 50.0 µM 65.5% | [4]; at 1.2 µM 2% | [4]; at 3.7 µM -17% | [4]; at 11.0 µM -6% | [4]; at 33.0 µM 22% | [5]; [16] -29% | [5]; [17] 6% | [5]; at 50.0 µM 31.9% | [6]; at 1.2 µM 16% | [6]; at 3.7 µM -6% | [6]; [16] -13% | [6]; at 11.0 µM 16% | [6]; at 33.0 µM 45% | [6]; [17] 41% | [6]; at 50.0 µM -8.65% | [7]; at 1.2 µM 4% | [7]; at 3.7 µM 7% | [7]; at 11.0 µM 9% | [7]; at 33.0 µM 16% | [8]; at 1.2 µM 0% | [8]; at 3.7 µM 12% | [8]; at 11.0 µM 16% | [8]; at 33.0 µM 36% | [9]; at 1.2 µM 15% | [9]; at 3.7 µM 11% | [9]; at 11.0 µM 20% | [9]; at 33.0 µM 61% | [10]; at 1.2 µM 9% | [10]; at 3.7 µM 12% | [10]; at 11.0 µM 2% | [10]; at 33.0 µM 40%
active: [1]; at 100.0 µM 97% | [2]; at 100.0 µM 95% | [4]; at 100.0 µM 95% | [6]; at 100.0 µM 96% | [7]; at 100.0 µM 92% | [8]; at 100.0 µM 95% | [9]; at 100.0 µM 95% | [10]; at 100.0 µM 96%

COc1cc(C(C)C(C(=O)O)C(=O)C(=O)O)cc(OC)c1OC (stereo not drawn)
inactive: [11]; at 1.2 µM 0% | [11]; at 3.7 µM 2% | [11]; at 11.0 µM 3% | [11]; at 33.0 µM 4% | [11]; at 100.0 µM 5% | [12]; at 1.2 µM -3% | [12]; at 3.7 µM -7% | [12]; at 11.0 µM -4% | [12]; at 33.0 µM -8% | [12]; at 100.0 µM 1% | [13]; at 1.2 µM 1% | [13]; at 3.7 µM 2% | [13]; at 11.0 µM 2% | [13]; at 33.0 µM 1% | [13]; at 100.0 µM 21% | [14]; at 1.2 µM 3% | [14]; at 3.7 µM 3% | [14]; [16] -41% | [14]; at 11.0 µM 4% | [14]; at 33.0 µM 5% | [14]; [17] -9% | [14]; at 50.0 µM 0.85% | [14]; at 100.0 µM 4% | [1]; at 1.2 µM -5% | [1]; at 3.7 µM -3% | [1]; [16] 7% | [1]; at 11.0 µM -3% | [1]; at 33.0 µM -2% | [1]; [17] -4% | [1]; at 50.0 µM 9.9% | [1]; at 100.0 µM 0% | [2]; at 1.2 µM -1% | [2]; at 3.7 µM -2% | [2]; at 11.0 µM 2% | [2]; at 33.0 µM 3% | [2]; at 100.0 µM 5% | [3]; [16] -5% | [3]; [17] 2% | [3]; at 50.0 µM -3.75% | [5]; [16] 10% | [5]; at 50.0 µM -22.4% | [6]; at 1.2 µM 1% | [6]; at 3.7 µM -1% | [6]; [16] 4% | [6]; at 11.0 µM -6% | [6]; at 33.0 µM -3% | [6]; [17] 11% | [6]; at 50.0 µM 44.6% | [6]; at 100.0 µM -2% | [7]; at 1.2 µM 1% | [7]; at 3.7 µM 0% | [7]; at 11.0 µM 2% | [7]; at 33.0 µM -1% | [7]; at 100.0 µM 2% | [8]; at 1.2 µM 0% | [8]; at 3.7 µM 0% | [8]; at 11.0 µM 2% | [8]; at 33.0 µM 3% | [8]; at 100.0 µM 6% | [9]; at 1.2 µM -1% | [9]; at 3.7 µM -1% | [9]; at 11.0 µM 0% | [9]; at 33.0 µM 2% | [9]; at 100.0 µM 6% | [15]; [16] -3% | [15]; [17] 41% | [15]; at 50.0 µM 44.9% | [10]; at 1.2 µM -5% | [10]; at 3.7 µM -2% | [10]; at 11.0 µM -4% | [10]; at 33.0 µM 1% | [10]; at 100.0 µM 9%
active: [5]; [17] 76%
